ChEMBL document CHEMBL1157539, “Thousands of chemical starting points for antimalarial lead identification” (Nature, 2010)

Tests used:
Assay type in all cases: functional
Plasmodium falciparum [1] = test: GSK_TCMDC: Inhibition of Plasmodium falciparum 3D7 in whole red blood cells, using parasite LDH activity as an index of growth. Test compounds present at 2uM
Plasmodium falciparum [2] = test: GSK_TCMDC: Inhibition of Plasmodium falciparum Dd2 in whole red blood cells, using parasite LDH activity as an index of growth. Test compounds present at 2uM
HepG2 = test: GSK_TCMDC: Percent inhibition of human HepG2 cell line. Test compounds present at 10uM.

COC(=O)c1cccc(CNCc2ccc(-c3cccc(-c4nc5ccccc5[nH]4)c3)cc2)c1.O=C(O)C(F)(F)F
Inhibition (Plasmodium falciparum [1]): 100% | Inhibition (Plasmodium falciparum [2]): 46% | Inhibition (HepG2): 5%

O=C(NC1CCCCN(Cc2ccccc2O)C1)c1cccc(C(F)(F)F)c1.O=C(O)C(F)(F)F (stereo not given)
Inhibition (Plasmodium falciparum [1]): 93% | Inhibition (Plasmodium falciparum [2]): 64% | Inhibition (HepG2): 0%

Cl.OC(c1cccc(OCc2ccccc2)c1)C1CN(CCc2ccccc2)CCC1(O)c1ccccc1 (stereo not given)
Inhibition (Plasmodium falciparum [1]): 98% | Inhibition (Plasmodium falciparum [2]): 98% | Inhibition (HepG2): 7%

C=C[C@H]1CN(CCCCCCC)CC[C@H]1CCNc1ccnc2ccc(OC)cc12
Inhibition (Plasmodium falciparum [1]): 95% | Inhibition (Plasmodium falciparum [2]): 81% | Inhibition (HepG2): 99%

Cc1cc(Nc2ccc3ccccc3c2)n2ncnc2n1
Inhibition (Plasmodium falciparum [1]): 96% | Inhibition (Plasmodium falciparum [2]): 95% | Inhibition (HepG2): 11%

O=C(NCc1ccc(Cl)c(Cl)c1)c1cc(CNC2CCNCC2)ccc1O
Inhibition (Plasmodium falciparum [1]): 82% | Inhibition (Plasmodium falciparum [2]): 2% | Inhibition (HepG2): 2%

CC(=O)c1ccc(NC(=O)Nc2ccc3nccc(N4CCN(C)CC4)c3c2)cc1
Inhibition (Plasmodium falciparum [1]): 100% | Inhibition (Plasmodium falciparum [2]): 93% | Inhibition (HepG2): 2%

COc1ccc2nccc([C@@H](O)CN3CCC(NCc4cc5cccc(O)c5c(=O)[nH]4)CC3)c2c1.Cl
Inhibition (Plasmodium falciparum [1]): 99% | Inhibition (Plasmodium falciparum [2]): 66% | Inhibition (HepG2): 8%

Cc1cccc2nc(-c3cccc(-c4cccc(CNCC5CCCO5)c4)c3)[nH]c12.O=C(O)C(F)(F)F (stereo not given)
Inhibition (Plasmodium falciparum [1]): 100% | Inhibition (Plasmodium falciparum [2]): 99% | Inhibition (HepG2): 26%

COC(=O)c1cccc(CNCc2cccc(-c3ccc(-c4nc5cc(C(F)(F)F)ccc5[nH]4)cc3)c2)c1.O=C(O)C(F)(F)F
Inhibition (Plasmodium falciparum [1]): 100% | Inhibition (Plasmodium falciparum [2]): 83% | Inhibition (HepG2): 13%
